The full list was thinned out, with hits kept by preference.
FECH block: human FECH heme synthesis enzyme inhibition; purified FECH, Ni-mesoporphyrin absorbance 550 nm; hit rate 3.3% among 20,000; P22830; calls only at 10 µM (by protocol);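 active means enzyme reaction rate more than 3 SD below the solvent-only control wells on the same plate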;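 further: lower slope than DMSO wells means FECH inhibition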
Target sequence (P22830 whole entry, looked up): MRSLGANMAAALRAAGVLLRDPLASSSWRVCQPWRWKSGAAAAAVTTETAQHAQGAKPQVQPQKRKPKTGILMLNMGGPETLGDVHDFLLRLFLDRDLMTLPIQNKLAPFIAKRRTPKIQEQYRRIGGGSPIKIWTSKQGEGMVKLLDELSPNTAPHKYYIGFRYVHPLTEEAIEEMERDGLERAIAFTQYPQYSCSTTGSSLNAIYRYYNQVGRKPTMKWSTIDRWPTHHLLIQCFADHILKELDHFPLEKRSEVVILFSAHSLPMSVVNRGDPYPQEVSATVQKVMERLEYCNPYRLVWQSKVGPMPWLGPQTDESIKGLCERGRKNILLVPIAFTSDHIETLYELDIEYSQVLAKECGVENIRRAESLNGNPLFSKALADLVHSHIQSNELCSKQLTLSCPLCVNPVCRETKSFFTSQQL
* = called active by the depositor; i = inactive; + = active, no number.

SMILES	FECH block
CCCCOc1ccc(S(=O)(=O)N2CCN(c3nc(C)cc(N4CCCCC4)n3)CC2)cc1	i
COCCNC(=O)CN1c2ccc(Br)cc2-c2ccccc2S1(=O)=O	+
CC(=O)NCCn1ccnc1C1CCOC(C)(C)C1 (configuration not stated)	i
Cc1nc(CC(=O)N(C)Cc2cn[nH]c2-c2ccc(F)cc2)cs1	i
Cc1cc(C)c2ncn(CCC(C)O)c(=O)c2c1 (configuration not stated)	i
COc1cccc(NC(=O)c2nc(N3CCCC3)c3oc4ccccc4c3n2)c1	i
O=S(=O)(NCc1ccccc1)N1CCCC(OCc2ccccn2)C1 (configuration not stated)	i
Cn1cnc(S(=O)(=O)Nc2ccc(S(N)(=O)=O)cc2)c1	i
CCOC(=O)C1CCN(c2ncc(NS(=O)(=O)c3ccccc3)cc2C(=O)O)CC1	i
COCCN1CCC(Cn2cnc(-c3ccccc3)c2-c2cc(C)[nH]n2)C1 (configuration not stated)	i
CCCc1c(C)nc2ncnn2c1Sc1ccccc1NC(=O)c1cccc(OC)c1	+
C=CCNC(=O)c1ccccc1NC(=O)CN1c2ccc(C(C)C)cc2-c2ccccc2S1(=O)=O	i
CCc1c(C)nn(CCNC(=O)C2CCCN(Cc3ccco3)C2)c1C (configuration not stated)	i
CCc1ccc(NC(=O)NCCn2c(-c3ccncc3)nc3cccnc32)cc1	i
Cc1ncc(CC(=O)NCc2cccnc2Oc2ccccc2F)c(=O)[nH]1	i
CSc1cccc(NC(=O)CN2CCN(Cc3ccccc3C)S2(=O)=O)c1	+
CCOc1ccccc1NC(=O)CN1CCN(Cc2ccccc2C)S1(=O)=O	+
COc1c(C)cc(-c2ccc(C(C)=O)cn2)cc1C	i
Cc1ccsc1CN(CC1CCC(N)CC1)C1CC1 (configuration not stated)	i
Cc1ccc(C2=CC(c3ccc(Cl)cc3)n3nc(NC(=O)c4cccc(C)c4)nc3N2)cc1 (configuration not stated)	i
CCOc1ccc(S(=O)(=O)N2CCN(c3nc(C)cc(N4CCCC4)n3)CC2)cc1	i
Cc1cc(=O)n(CC(=O)NCCN(C)S(C)(=O)=O)c2ccccc12	i
COc1ccccc1C(O)CNc1nccc(-c2ccc(C)nc2C)n1 (configuration not stated)	i
Cc1cccc(N(Cc2nc3nc(C)cc(C)n3n2)C(=O)c2ccc(F)cc2)c1	+
CCOc1ccccc1NC(=O)CCNC1CCS(=O)(=O)C1 (configuration not stated)	i
SMILES	FECH block
CN1CCC(CN2CCC3(CC2)CCN(C(=O)CC2CCCC2)CC3)CC1	i
COc1ccccc1NC(=O)CN1CCN(Cc2ccccc2F)S1(=O)=O	i
Cc1ccc(NC(=O)N2CCC(n3cnc4cccnc43)CC2)c(Cl)c1	i
CCOC(=O)c1c(NC(=O)c2ccc(N3C(=O)CCC3=O)cc2)sc2c1CCN(C(C)C)C2	+
COc1cc(C(=O)Nc2ccccc2Sc2c(C)c(C)nc3ncnn23)cc(OC)c1OC	i
NS(=O)(=O)c1ccc(CN2Cc3ncccc3C2=O)cc1	i
Cc1cccc(N(Cc2nc3nc(C)cc(C)n3n2)C(=O)c2ccccc2)c1	i
COc1cccc(NC(=O)CN2CCN(Cc3ccc(C)cc3)S2(=O)=O)c1	+
COc1ccccc1C(=O)Nc1cccc(OCc2cc(=O)n3cc(Cl)ccc3n2)c1	+
Cc1cc(NCc2cc3ccc(F)cc3[nH]c2=O)nc(-c2cccnc2)n1	i
CCCCOc1ccc(CNC(=O)CN2C(=O)c3cccnc3Sc3ccccc32)cc1	+
Cc1cc(Cl)cc2c(=O)n(CC3(CO)CCC3)cnc12	+
CCc1ccccc1NC(=O)CN1CCN(Cc2ccc(F)cc2Cl)S1(=O)=O	i
COc1ccc(Cn2c(CNS(=O)(=O)c3ccccc3)nc3cccnc32)cc1	+
CCCc1ccc(S(=O)(=O)NCc2nc3cccnc3n2CCC)cc1	i
CCCCC(=O)Nc1cccc(C(=O)NCc2nc(C)cc(C(F)(F)F)n2)c1	i
Cc1cc(C)n2nc(CN(C(=O)c3ccccc3C)c3cccc(Cl)c3)nc2n1	i
O=C(CCCN1C(=O)c2cccnc2Sc2ccccc21)Nc1cc(-c2cccc(Cl)c2)no1	i
CCn1c(=O)n(CCN(C)C)c(=O)c2cnc(-c3ccc(Cl)cc3)nc21	i
Cc1nn(-c2ccccc2)c(N)c1-c1ccc(S(C)(=O)=O)cc1	i
Cc1ccc(OCC(=O)Nc2cc(C)nn2-c2ncnc3c2cnn3-c2ccc(Cl)cc2)cc1	i
COc1ccc(NC(=O)NCCn2c(-c3ccncc3)nc3cccnc32)cc1	i
COc1ccc(OC)c(CNC(=O)CCn2cnc3onc(-c4cc(F)cc(F)c4)c3c2=O)c1	i
O=c1cc(CN2CCOCC2)nc2nc(NCc3ccccc3)[nH]n12	i
COc1ccc(C(C)(C)C)cc1S(=O)(=O)N1CCN(c2nc(C)cc(N3CCOCC3)n2)CC1	i
CNC(=O)c1ccc(Cn2c(=O)c3cc(OC)c(OC)cc3n(CC(N)=O)c2=O)cc1	i
